Experimental data taken from PubChem BioAssay AID1022 (Emory University Molecular Libraries Screening Center, 2008).
In all, about 220,000 compounds went through this assay and about 3,300 (1.5%) were called active.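 The calls were made as follows: active = compounds that cut the protein-peptide binding signal by more than 50% relative to plate controls in a single-dose test; inactive = the rest.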 The list comes from a sample in which actives are over-represented; it also holds similar structures and randomly drawn compounds.

The molecules below were run against Induced myeloid leukemia cell differentiation protein Mcl-1 (Homo sapiens) (UniProt Q07820) (assay: disruptors of Mcl-1 and Noxa BH3 peptide – biochemical, TR-FRET, 1536-well, primary screen (AID 1022;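 also: His-tagged Mcl-1 with rhodamine Noxa BH3 peptide and terbium anti-His antibody; 0% = Mcl-1 plus Noxa peptide wells and 100% = peptide-only wells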)). Details: TR-FRET Mcl-1/Noxa peptide binding, 2 h; at 21.7 µM; active compounds read high.
Induced myeloid leukemia cell differentiation protein Mcl-1 (Homo sapiens), sequence (Q07820 whole entry, looked up): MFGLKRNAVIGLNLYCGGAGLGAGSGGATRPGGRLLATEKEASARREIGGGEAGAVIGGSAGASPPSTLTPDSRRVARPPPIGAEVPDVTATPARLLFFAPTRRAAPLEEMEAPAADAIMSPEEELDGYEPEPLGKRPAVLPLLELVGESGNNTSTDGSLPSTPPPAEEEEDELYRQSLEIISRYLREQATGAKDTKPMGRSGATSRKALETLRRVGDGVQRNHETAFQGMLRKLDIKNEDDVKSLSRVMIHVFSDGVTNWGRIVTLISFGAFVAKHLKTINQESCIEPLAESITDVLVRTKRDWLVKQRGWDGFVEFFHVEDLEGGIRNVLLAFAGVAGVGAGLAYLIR
For `Cc1ccc(C(=O)N/C(=C\c2ccco2)C(=O)NC2CCS(=O)(=O)C2)cc1` (stereo not drawn), the inhibition was 2.28% (inactive).
`CC1(C)CC(=O)C(N=Nc2c(F)cccc2F)=C(O)C1` was tested, and the inhibition was -2.76% (inactive).
`O=C(CC12CC3CC(CC(C3)C1)C2)NCc1ccco1` was tested, and the inhibition was 2.69% (inactive).
With `O=C(COC(=O)CCC(=O)c1cccs1)NCc1ccco1` the inhibition was 41% (inactive).
With `O=C(COC(=O)C12CC3CC(CC(C3)C1)C2)NCc1ccco1` the inhibition was 54.8% (active).
`COc1ccc(NC(=S)N2CCc3cc(OC)c(OC)cc3C2)cc1` was tested, and the inhibition was 11.1% (inactive).
In the case of `CC(/C=N/NC(=O)c1cc(-c2ccc3ccccc3c2)n[nH]1)=C\c1ccco1`, the inhibition is reported as 78.8% (active).
For `Cc1ccc(-c2cc(C(=O)N/N=C/C=C/c3ccco3)c3ccccc3n2)cc1C`, the inhibition was 19.7% (inactive).
For `CC(/C=N/NC(=O)c1ccncc1)=C\c1ccco1`, the inhibition was 16.1% (inactive).
With `COc1ccc(NC(=O)CSc2ncnc3[nH]ncc23)cc1` the inhibition was 16.1% (inactive).
With `CCN(CC)c1ccc(NC(=O)C2CCC(CNc3c(N4CCCC4)c(=O)c3=O)CC2)c(C)c1` (stereo not drawn) the inhibition was 19.7% (inactive).
For `O=[N+]([O-])c1ccc(N2CCN(c3ccc(O)cc3)CC2)c(Cl)c1`, the inhibition was 65.2% (active).
With `COc1ccc(N2CCN(c3ccc([N+](=O)[O-])cc3Cl)CC2)cc1` the inhibition was 11.9% (inactive).
In the case of `O=C(O)C1CCN(c2ccc([N+](=O)[O-])cc2[N+](=O)[O-])CC1`, the inhibition is reported as 23.9% (inactive).
For `Cc1nc2ccccc2cc1C(=O)N/N=C/c1ccc([N+](=O)[O-])cc1`, the inhibition was 9.39% (inactive).
For `O=C(N/N=C/c1ccc([N+](=O)[O-])cc1)c1c[nH]c2ccccc12`, the inhibition was 14.4% (inactive).
For `O=C(N/N=C/c1ccc(Cl)cc1)c1nc2ccc([N+](=O)[O-])cc2c(=O)[nH]1`, the inhibition was 71.4% (active).
For `CN1CCc2ccccc2C1Cc1ccccc1NC(=O)c1sc2ccccc2c1Cl` (stereo not drawn), the inhibition was -2.87% (inactive).
For `FC(F)(F)c1nc(-c2ccccc2)ncc1-c1nnnn1-c1ccccc1`, the inhibition was 35.2% (inactive).
With `C=CCNC(=S)N/N=C/c1ccc(C)s1` the inhibition was 7.32% (inactive).
With `FC(F)(F)c1nnc2sc(-c3ccco3)nn12` the inhibition was 2.95% (inactive).
In the case of `Fc1ccc(-c2ccc(-c3nn4c(-c5ccco5)nnc4s3)o2)cc1`, the inhibition is reported as 71% (active).
`Cc1nnc2sc(-c3ccco3)nn12` was tested, and the inhibition was 3.91% (inactive).
With `Cc1ccc(OCC(=O)Nc2nnc(-c3ccco3)s2)cc1` the inhibition was 17.5% (inactive).
With `CNc1nnc(-c2ccco2)s1` the inhibition was 6.49% (inactive).
In the case of `COc1ccc(OCC(=O)Nc2nnc(-c3ccco3)s2)cc1`, the inhibition is reported as 87.4% (active).
In the case of `Cc1c([N+](=O)[O-])c(N)nn1C`, the inhibition is reported as 12.1% (inactive).
For `COc1ccc(-c2nc(CS(=O)CC(=O)N3CCc4ccccc4C3)c(C)o2)cc1` (stereo not drawn), the inhibition was 18.7% (inactive).
In the case of `Cc1ccc(-c2nc(CS(=O)CC(=O)NC3CCCC3)c(C)o2)cc1` (stereo not drawn), the inhibition is reported as 10% (inactive).
In the case of `Cc1ccc(-c2nc(CS(=O)CC(=O)N3CCN(c4ncccn4)CC3)c(C)o2)cc1` (stereo not drawn), the inhibition is reported as 54.7% (active).
`Cc1ccc(C(=O)Nc2cccc3ncccc23)cc1[N+](=O)[O-]` was tested, and the inhibition was 10.6% (inactive).
With `Cc1ccccc1N1CCN(Cc2nc(Cc3ccccc3F)no2)CC1` the inhibition was 9.66% (inactive).
In the case of `Brc1ccc2c(c1)[C@H]1OCC[C@H]1[C@@H](c1cccs1)N2`, the inhibition is reported as -3.81% (inactive).
`CNc1nc(Nc2ccc(C)c(Cl)c2)nc(N)c1[N+](=O)[O-]` was tested, and the inhibition was 26.8% (inactive).
In the case of `O=c1[nH]c2ccccc2n2c(-c3ccccc3)nnc12`, the inhibition is reported as 101% (active).
For `Cc1ccc(NN=Nc2nc3c([nH]2)c(=O)n(C)c(=O)n3C)cc1`, the inhibition was 55.6% (active).
For `Cn1cccc1/C=C1\SC(=O)N(CC(=O)Nc2ccc(F)cc2)C1=O`, the inhibition was 12.7% (inactive).
`Cn1cccc1/C=C1\SC(=S)N(NC(=O)c2ccc(Cl)cc2)C1=O` was tested, and the inhibition was 18.5% (inactive).
For `CCn1cc(C(=O)NCC2COc3ccccc3O2)c2cc(OC)c(OC)cc2c1=O` (stereo not drawn), the inhibition was -0.39% (inactive).
`Cn1c(SCC(=O)N2CCOCC2)nnc1-c1ccc2ncccc2c1` was tested, and the inhibition was -9.25% (inactive).
`Cc1cccc(COc2ccccc2/C=N/Nc2ccc([N+](=O)[O-])cc2)c1` was tested, and the inhibition was 1.32% (inactive).
`CC(C)(C)c1cc(C(=O)NN)n(Cc2ccc(Cl)cc2Cl)n1` was tested, and the inhibition was -5.62% (inactive).
For `Clc1cccc(-c2nc3nc4ccccc4nc3n2Cc2ccco2)c1`, the inhibition was 4.89% (inactive).
With `CC1CCN(c2ccc([N+](=O)[O-])c(SCCO)c2)CC1` the inhibition was -16% (inactive).
With `CCOC(=O)/C=C/CN(C(=O)OC(C)(C)C)S(=O)(=O)N1CC=CC1` the inhibition was -18% (inactive).
In the case of `Cc1ccc(C2Nc3ccccc3C(=O)N2CCN2CCNC2=O)cc1` (stereo not drawn), the inhibition is reported as -12.9% (inactive).
With `O=[N+]([O-])c1c(NCCO)cc(Sc2nc3ccccc3s2)c2nonc12` the inhibition was 79.7% (active).
In the case of `CC(=O)Nc1cc(C(=O)O)ccc1S(=O)(=O)c1ccc(Cl)cc1`, the inhibition is reported as 57.8% (active).
In the case of `CN(C)c1ccc(/C=N\S(=O)(=O)c2ccccc2)cc1`, the inhibition is reported as 2.37% (inactive).
In the case of `COc1ccc(NC(=O)/C(Cl)=C(/Cl)S(=O)Cc2ccc(C)cc2)cn1` (stereo not drawn), the inhibition is reported as 65.8% (active).
In the case of `Cc1[nH]c2ccccc2c1/C=N\NC(=O)Cn1nnc(-c2ccccc2)n1`, the inhibition is reported as 62.8% (active).
In the case of `COc1cccc2c(C)c(C(=O)O)[nH]c12`, the inhibition is reported as 83.1% (active).
For `Cc1nn(CC(=O)N/N=C/c2ccc(F)cc2)c(C)c1[N+](=O)[O-]`, the inhibition was 12.1% (inactive).
With `Cc1cc(NC(=O)Nc2ccc(Cl)cc2)n(-c2ccccc2)n1` the inhibition was -3.74% (inactive).
In the case of `CC1=C(C(=O)Nc2ccccc2)C(c2ccco2)C(C#N)=C(SCC(N)=O)N1` (stereo not drawn), the inhibition is reported as 5.4% (inactive).
In the case of `Cc1cccc(N(CC(=O)N=Nc2c(O)[nH]c3ccccc23)S(C)(=O)=O)c1C`, the inhibition is reported as 9.08% (inactive).
In the case of `Cc1ccc(N=C2NC(=O)/C(=C/C=C/c3ccco3)S2)cc1C`, the inhibition is reported as 107% (active).
`CC(C)(C)C(=O)CSc1nc2ccccc2o1` was tested, and the inhibition was 8.46% (inactive).
For `Clc1ccc2nc(-c3ccccc3)nc(C(Cl)Cl)c2c1`, the inhibition was -22.1% (inactive).
In the case of `O=c1cc(CO)oc(C(Nc2cccc(C(F)(F)F)c2)c2ccccn2)c1O` (stereo not drawn), the inhibition is reported as 70% (active).
`NC1=NC(=O)S/C1=C\c1ccc(O)cc1` was tested, and the inhibition was 12.7% (inactive).
In the case of `CC(C)(C)NC(=O)NCc1ccco1`, the inhibition is reported as 8.79% (inactive).
`N#C/C(=C/c1ccc(-c2ccccc2[N+](=O)[O-])o1)C(=O)NCCN1CCCCC1` was tested, and the inhibition was 26.3% (inactive).
`Cc1ccc(Cn2c(NC(=O)c3ccco3)nc3ccccc32)cc1` was tested, and the inhibition was 1.28% (inactive).
With `COc1cc(/C=N/NC(=O)c2cc(C)n(-c3ccc(F)cc3)c2C)cc(OC)c1O` the inhibition was 47.1% (inactive).
For `N#Cc1c(N2CCCCC2)nc(N)c2c(N)nc(SCC(=O)O)cc12`, the inhibition was 57.7% (active).
With `CN(C)c1ccc(C(CNC(=O)c2ccc(F)cc2)c2c[nH]c3ccccc23)cc1` (stereo not drawn) the inhibition was 75.8% (active).
For `O=C(NCc1ccccc1Cl)NC(=O)c1csc([N+](=O)[O-])c1`, the inhibition was -17.3% (inactive).
In the case of `Brc1ccc(-c2nnc(-c3ccccc3)o2)o1`, the inhibition is reported as 8.68% (inactive).
`CN(C(=O)CCn1c(=S)oc2ccccc21)C1CCCCC1` was tested, and the inhibition was -15.3% (inactive).
With `Cc1ccccc1NC(=O)CN1C(=O)N/C(=C\c2cccn2-c2cccc(C(=O)O)c2)C1=O` the inhibition was 40.1% (inactive).
For `COc1cccc2c(O)cc(=O)n(C)c12`, the inhibition was -20.5% (inactive).
`NC(=O)c1ccc(NC(=O)COC(=O)c2ccc([N+](=O)[O-])cc2)cc1` was tested, and the inhibition was -10.3% (inactive).
For `CCOc1ccc2[nH]c(=O)c(C(c3nnnn3CCOC)N3CCOCC3)cc2c1` (stereo not drawn), the inhibition was -4.39% (inactive).
`Cc1ccc(Cc2cnc(NC(=O)/C(C#N)=C/c3ccc(-c4cccc([N+](=O)[O-])c4)o3)s2)cc1` was tested, and the inhibition was 24.9% (inactive).
With `Nc1ccccc1Sc1ccc(C(F)(F)F)cc1[N+](=O)[O-]` the inhibition was -1.26% (inactive).
In the case of `O=C(NCC(c1cccs1)N1CCOCC1)c1cc(-c2ccccn2)nc2ccccc12` (stereo not drawn), the inhibition is reported as -1.37% (inactive).
For `Cc1ccc(S(=O)(=O)N(C)C)cc1NC(=O)c1n[nH]c(=O)c2ccccc12`, the inhibition was -4.07% (inactive).
With `CCCCCn1c(=O)c(C(=O)OCC)c(Cl)c2ccccc21` the inhibition was -2.04% (inactive).
With `FC(F)(F)c1cccc(Nc2ncnc3ccccc23)c1` the inhibition was -37.6% (inactive).
In the case of `O=C(/C=C/c1ccc(Cl)c([N+](=O)[O-])c1)c1cccnc1`, the inhibition is reported as 52.5% (active).
`CCOC(=O)N1CCN(C(c2cccnc2)c2ccc3cccnc3c2O)CC1` (stereo not drawn) was tested, and the inhibition was 61.5% (active).
For `S=C(NCCc1ccccc1)N1CCCCC1`, the inhibition was 21.5% (inactive).
With `O=c1c(-c2ccccc2)coc2cc(O)ccc12` the inhibition was 3.79% (inactive).
For `O=S(=O)(NCCc1csc(-c2ccccc2)n1)c1cccnc1`, the inhibition was -1.4% (inactive).
`Cc1ccc(-c2c[n+](CC(=O)Nc3ccccc3)c3n2CCC3)cc1` was tested, and the inhibition was -9.73% (inactive).
`Cc1ccc(Nc2nnc(SCC(=O)c3cc4ccccc4o3)s2)cc1C` was tested, and the inhibition was 24.3% (inactive).
With `Cc1ccc(CSc2nnc(-c3cnccn3)n2C)cc1` the inhibition was 2.82% (inactive).
In the case of `O=C(Cc1ccccc1)NCc1ccc(F)cc1`, the inhibition is reported as -0.05% (inactive).
`S=c1[nH]nc(-c2cccnc2)n1/N=C/C(Cl)=C\c1ccccc1` was tested, and the inhibition was 32.3% (inactive).
For `COc1ccc(Nc2cc(Cl)ccc2C(=O)O)cn1`, the inhibition was 11% (inactive).
With `COC(=O)c1cc(N2CCNCC2)nc2ccccc12` the inhibition was -2.31% (inactive).
For `C=CCN(c1ccccc1C(=O)NCC(=O)OCC)S(=O)(=O)c1ccc(C)cc1`, the inhibition was 8.19% (inactive).
